An excerpt weighted towards active compounds, which were near 28% of everything screened.
CYP2C9 inh: inhibitors of human CYP2C9 | CYP2C9 Supersomes, luciferin-H conversion, luminescence | inhibition, % at 5 µM | actives 20% (n = 96,000) | AID 777;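 active means blocking of liver enzyme CYP2C9 beyond about 50% at 5 µM, limit read from the data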
Target sequence (P11712 whole entry, looked up): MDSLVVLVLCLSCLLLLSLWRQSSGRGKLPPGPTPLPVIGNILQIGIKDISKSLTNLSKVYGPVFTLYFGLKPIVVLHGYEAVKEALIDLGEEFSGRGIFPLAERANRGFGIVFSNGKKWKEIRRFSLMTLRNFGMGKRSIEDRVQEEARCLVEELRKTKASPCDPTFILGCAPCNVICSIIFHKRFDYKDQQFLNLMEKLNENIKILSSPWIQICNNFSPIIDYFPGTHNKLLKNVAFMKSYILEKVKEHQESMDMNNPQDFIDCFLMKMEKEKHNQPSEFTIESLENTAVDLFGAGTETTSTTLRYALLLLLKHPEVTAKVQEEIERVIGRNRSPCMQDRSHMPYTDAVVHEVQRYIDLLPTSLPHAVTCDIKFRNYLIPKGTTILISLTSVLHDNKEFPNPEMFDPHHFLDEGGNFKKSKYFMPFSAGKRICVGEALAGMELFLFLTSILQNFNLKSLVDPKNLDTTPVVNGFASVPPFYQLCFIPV
CD11b adhes inh: blocks human CD11b/CD18 adhesion to fibrinogen; actives 0.54% (n = 93,000); inhibition, % at 10 µM; K562 CD11b/CD18 adhesion to fibrinogen, ATPlite luminescence; Mn2+ added to activate the integrin; P05107+P11215;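 active means primary inhibition of 50% or more at 10 µM, then 40% or more on retest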
CYP2C19 activ: cytochrome P450 2C19 (human) activation; recombinant CYP2C19, luciferin-H EGE luminescence; stronger effect = higher value; 0 = fully inhibited enzyme, 1 = untreated enzyme; activation factor at 5 µM; 96,000 tested, under 10 active; AID 1025;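 active means activation factor of at least 2 at 5 µM in the primary screen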;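 further: 0 = wells with 2.5 mM tranylcypromine and 1 = vehicle-only wells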
CYP2C19 inhib: blocks human cytochrome P450 2C19; CYP2C19 Supersomes, luciferin-H EGE luminescence, 30 min; inhibition, % at 5 µM; actives 21% (n = 96,000);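 active means CYP2C19 inhibition above a set limit at 5 µM in the primary screen, cut at about 50% in these data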;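 further: plate controls were negative control wells for no effect and 2.5 mM tranylcypromine positive control for full effect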
CYP2C9 activ: CYP2C9 (human) activation. actives 1.4% (n = 96,000). P11712. recombinant CYP2C9, luciferin-H conversion, luminescence; stronger effect = higher value; factor 1 = untreated enzyme, 0 = blocked. activation factor at 5 µM;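 active means activation factor of 2 or more for CYP2C9 at a 5 µM dose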;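 further: 0 = sulfaphenazole-blocked wells and 1 = vehicle-only wells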
Mac1 fbg enh: enhancers of human CD11b/CD18 binding to fibrinogen | P05107+P11215 | activation, % at 10 µM | K562 CD11b/CD18 adhesion to fibrinogen, ATPlite luminescence | AID 1499 | actives 0.07% (n = 93,000);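 active means 10 µM primary screen giving 50% or more activity, confirmed by 40% or more on retest at that dose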
Active calls of the source: *; / = not tested or not shown.

SMILES | CYP2C9 inh | CD11b adhes inh | CYP2C19 activ | CYP2C19 inhib | CYP2C9 activ | Mac1 fbg enh
CCOC(=O)c1c(-c2ccccc2)nc2c(C)cccn12 | 11 | / | 0.8 | 16 | 0.9 | /
CCCCOP(=O)(c1ccc(N(C)C)cc1)C(O)c1ccccc1F (stereo not drawn) | 5 | 19 | 0.7 | 34 | 1 | -1
COc1cc2nc(N3CCN(C(=O)C4CCCO4)CC3)nc(N)c2cc1OC (stereo not drawn) | 60* | -11 | 0.7 | 33 | 0.4 | -3
COc1ccc(CSCC(=O)N/N=C/c2ccc(OCC(=O)NCc3ccco3)cc2)cc1 | 70* | -24 | 0.4 | 58* | 0.3 | 0
CN(C)S(=O)(=O)c1ccc(C(=O)OCC(=O)NC(=O)NCc2ccccc2)cc1 | -11 | 28 | 1.2 | -17 | 1.1 | -6
Oc1nc(Nc2ccc(Cl)cc2Cl)sc1/C=C1\C=Nc2ccccc21 | / | 101 | / | / | / | -7
CC(=O)c1ccc(N2CCN(C(=O)c3ccc(NC(=O)C4CCCO4)cc3)CC2)cc1 (stereo not drawn) | 16 | -7 | 0.8 | 19 | 0.8 | 2
CCN(CCNC(=O)CN(C)S(=O)(=O)c1cccc2nsnc12)c1ccccc1 | 59* | 27 | 0.1 | 89* | 0.4 | 0
Cc1cc(SCC(=O)NC(=O)NCc2ccco2)nc2ccccc12 | -38 | 8 | 1.1 | -5 | 1.4 | -3
CCN(CC)C(=O)CSc1nc2ccccc2c(=O)n1OC(C)C | 58* | 10 | 0.9 | 6 | 0.4 | 1
CC1=NC(C(F)(F)F)(C(F)(F)F)C2=C(CC(C)(C)CC2=O)N1Cc1ccco1 | 54* | -3 | 0.4 | 56* | 0.5 | -5
CCCCOCCCNC(=O)c1ccc(OC)cc1 | 14 | -32 | 0.4 | 58* | 0.9 | -2
CC(C)CO/C(=N/S(=O)(=O)c1ccccc1)c1ccccc1 | 78* | -25 | 0.2 | 76* | 0.2 | -2
Cc1cc(N2CCCC2)c(C)cc1C=O | 62* | -2 | 0.7 | 28 | 0.4 | 1
O=c1cc(C23CC4CC(CC(C4)C2)C3)[nH][nH]1 | 56* | 5 | 1.2 | -21 | 0.4 | 8
O=C(Nc1ccccc1-c1ccccc1)C12CC3CC(CC(C3)C1)C2 | 3 | / | 0.8 | 19 | 1 | /
Cn1cccc1C(=O)C(=O)Nc1ccc(Cl)cc1 | -6 | / | 0.7 | 32 | 1.1 | /
Cc1ccc(C(=C2C3C=CC2C2C(=O)NC(=O)C32)c2ccc(C)cc2)cc1 (stereo not drawn) | 3 | -1 | 0.8 | 18 | 1 | -4
CC(NC(=O)OCc1ccccc1)C(=O)OCN1C(=O)c2ccccc2C1=O (stereo not drawn) | 29 | -15 | 0.6 | 42 | 0.7 | 4
NC(=O)COC(=O)CCCc1c[nH]c2ccccc12 | -15 | -14 | 0.9 | 6 | 1.2 | 1
CC(C)c1ccc(NC(=O)N2CCC(c3nc4ccccc4o3)CC2)cc1 | 27 | -14 | 0.9 | 13 | 0.7 | -2
Cc1nc2sc(C(c3cccc(F)c3)N3CCOCC3)c(O)n2n1 (stereo not drawn) | 1 | -18 | 0.9 | 14 | 1 | 8
Cc1noc(C)c1COC(=O)c1ccccc1Oc1ccccc1 | 89* | -11 | 0 | 96* | 0.1 | 0
CCOC(=O)C1CCN(C(=O)c2cnn3c(C)cc(C)nc23)CC1 | 13 | 13 | 1 | 4 | 0.9 | 0
CCOC(=O)Cn1nc(-c2ccc(C)cc2)ccc1=O | 52* | 5 | 0.5 | 49 | 0.5 | 5
SMILES | CYP2C9 inh | CD11b adhes inh | CYP2C19 activ | CYP2C19 inhib | CYP2C9 activ | Mac1 fbg enh
COc1cccc(-c2cc(C(=O)Nn3cnnc3)c3ccccc3n2)c1 | 97* | 15 | 0.2 | 77* | 0 | -1
CC12CC(NC(=O)N1CCc1ccccc1)c1ccccc1O2 (stereo not drawn) | 29 | 1 | 0.2 | 79* | 0.7 | -4
Cn1cnnc1SCC(=O)Nc1ccc2nc(SCc3cccc4ccccc34)sc2c1 | 38 | -25 | 0.4 | 59* | 0.6 | 4
Cc1cc2cc(CNC(=O)c3ccc(S(=O)(=O)N4CCCCC4)cc3)ccc2[nH]1 | 79* | 8 | 0.7 | 34 | 0.2 | -4
COc1ccc(-c2nnc(SCc3nnc(-c4cccs4)o3)n2CC2CCCO2)cc1 (stereo not drawn) | / | 4 | / | / | / | 2
CCc1c(C)[nH]c2nc3ccccc3n2c1=O | 48 | -14 | 0.8 | 24 | 0.5 | 0
O=S(=O)(Nc1ccc(S(=O)(=O)N2CCCCC2)cc1)c1ccc(Br)s1 | 96* | 91* | 0.8 | 18 | 0 | -11
CCCCOC(=O)C1=C(C)Nc2ncnn2C1c1cccc(OC)c1OC (stereo not drawn) | 58* | / | 0.2 | 82* | 0.4 | /
O=C(NCc1ccccc1)NC(=O)c1ccncc1 | 82* | -26 | 0 | 95* | 0.2 | 3
C=CCN1C(=O)CSc2ccc(C(=O)N3CCC(C)CC3)cc21 | -11 | -12 | 0.8 | 16 | 1.1 | 2
CNS(=O)(=O)c1cccc(C(=O)OCc2cc(Cl)cc3c2OCOC3)c1 | -92 | 14 | 0.2 | 78* | 1.9 | -2
COc1ccccc1OCC(=O)N1CCN(c2ccccc2OC)CC1 | 30 | 6 | 0.6 | 40 | 0.7 | 0
CCNC(=S)NCCN1CCCCC1 | 7 | -17 | 0.9 | 5 | 0.9 | -3
CCC1CCc2c(sc(NC(=O)CSc3nc(-c4ccco4)cc(C(F)(F)F)n3)c2C#N)C1 (stereo not drawn) | 89* | -21 | 0.3 | 69* | 0.1 | 2
Cc1ccc2c(c1)C1CN(C)CCC1N2C(=O)Nc1ccc(Cl)cc1 (stereo not drawn) | -3 | -2 | 0.9 | 12 | 1 | -2
Cc1ccc(-c2nc3ccccc3o2)cc1NC(=O)c1ccc2c(c1)OCO2 | 70* | -37 | 0.5 | 50 | 0.3 | 149
Cc1cccc(N2C(=O)CSC2c2cccnc2)c1 (stereo not drawn) | 4 | -7 | 0.7 | 26 | 1 | -2
CCOC(=O)Cn1nnnc1C(CC)N(Cc1cccs1)Cc1cc2cc(C)ccc2[nH]c1=O (stereo not drawn) | 85* | -12 | 0.1 | 95* | 0.2 | -4
CCN(c1ccc(NC(=O)CSc2nnc3nc(C)cc(C)n23)cc1)C(C)C | 11 | -5 | 0.9 | 10 | 0.9 | 2
CC(=O)C(=[N+]=[N-])C(=O)NCc1ccccc1 | -5 | -32 | 0.8 | 23 | 1.1 | -5
CCc1nnc(NC(=O)c2sc3nc4cc(C)ccc4cc3c2N)s1 | 23 | -11 | 0.7 | 27 | 0.8 | 100*
COc1ccc(C(=O)NCC(=O)OCC(=O)N2CCCc3ccccc32)cc1 | / | -4 | / | / | / | 4
O=C(NCc1ccccc1)N1CCC(c2nc3ccccc3[nH]2)CC1 | 10 | 1 | 1.1 | -14 | 0.9 | -2

Screening results: PubChem, Sanford-Burnham Center for Chemical Genomics
